BAZ2B inh – BAZ2B (human) inhibition; Potency, µM (top dose mostly 114 µM), actives largely listed as inhibitors; actives 4.4% (n = 360,000); AlphaScreen BAZ2B-H3K14Ac peptide displacement; Q9UIF8; note: nearly all actives have a fitted effect of over 60% in size
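In this displacement format the biotinylated H3(5-23) peptide acetylated at Lys14 serves as ligand at 50 nM, with BAZ2B at 50 nM in PBS pH 7.4 containing 0.01% Tween-20. Donor and acceptor beads are 10 ug/mL final.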
VDR inhibitor – vitamin D3 receptor (human) inhibition; P11473; VDR-SRC2-3 peptide fluorescence polarization, 2 h; Potency, µM, most hits filed as inhibitors; actives 0.93% (n = 400,000); AID 504847
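Signal is fluorescence polarization, reporting how far test compounds block the interaction of VDR with the SRC2-3 coregulator peptide after a 2 h room-temperature incubation.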
JMJD2A Tudor inh – inhibitors of human JMJD2A Tudor domain; O75164; Potency, µM (titrated, usually from 114 µM), actives largely listed as inhibitors; actives 4.4% (n = 390,000); AlphaScreen JMJD2A-Tudor / H3K4me3 peptide binding; note: nearly all actives have a fitted effect of over 50% in size
PLK1 PBD block – PLK1 (human) polo-box domain binding inhibition; Plk1 PBD binding of FITC phosphopeptide, fluorescence polarization; Potency, µM, hits mostly inhibitors; actives 2.8% (n = 360,000); AID 720504; note: series mostly up to about 57 µM; nearly all actives have a fitted effect of over 65% in size
G9a inh – blocks human histone lysine methyltransferase G9a; actives 8.8% (n = 350,000); Q96KQ7; AID 504332; Potency, µM (titrated, usually from 102 µM), actives largely listed as inhibitors; G9a H3K9 monomethylation, AlphaScreen, 2 h; note: nearly all actives have a fitted effect of over 75% in size
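G9a (20 nM) preincubated 15 min RT with compounds, then 500 nM biotinylated H3K9 peptide and 20 uM SAM added; 2 h RT reaction. Monomethyl-H3K9 product detected by AlphaScreen with anti-H3K9me1 antibody, streptavidin donor and anti-rabbit IgG acceptor beads.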
HP1b chromo inh – blocks HP1-beta chromodomain binding to methylated histone tails; P83916; AlphaScreen HP1-beta / biotin-H3K9me3 peptide binding; actives 0.56% (n = 390,000); Potency, µM (series often up to 114 µM), usual class: inhibitors; note: nearly all actives have a fitted effect of over 70% in size
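HP1-beta protein (50 nM final) preincubated 30 min at room temperature with biotinylated H3(1-18)K9me3 peptide (50 nM) in PBS pH 7.4, 0.01% Tween-20, then compound added for 30 min. AlphaScreen streptavidin donor/nickel chelate acceptor beads (10 ug/mL final), 30 min dark, luminescence read.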
Of the large screens only hits and unclear results are named; the others gave an inactive call. Only some compounds are listed: those with a hit (about 11% of all), similar ones and a draw of the others. Calls come from the whole dose curve; as a rule, active = well fitted curve in the direction sought with a large enough effect; inconclusive = small, poorly fitted or top-dose-only effect, or another doubt; inactive = no such curve, though single readings can be large; an effect the other way counts as inactive or inconclusive.

COc1ccc(NC(=O)c2cccc(F)c2)cc1Cl	none
COc1ccc2ccccc2c1C(=O)/C=C\c1ccoc1	BAZ2B inh 28µM, JMJD2A Tudor inh inconclusive, G9a inh 45µM, HP1b chromo inh inconclusive
COc1ccc(Nc2nc(N)c(C(=O)c3ccc(F)cc3)s2)cc1	JMJD2A Tudor inh inconclusive, G9a inh inconclusive
Nc1nc(C(F)(F)F)cc(=O)[nH]1	none
CN(C)C(=O)OCC1COc2ccccc2O1 (stereo not given)	none
O=C(CCN1CCc2ccccc21)c1ccc2c(c1)OCCO2	BAZ2B inh 50µM, JMJD2A Tudor inh inconclusive, PLK1 PBD block inconclusive, G9a inh inconclusive
COc1ccc(-n2c(=O)c3c4c(sc3n(C)c2=O)CN(C(C)=O)CC4)cc1	none (no result: PLK1 PBD block)
Cc1nc2ccccc2n2c(O)c(CC(=O)O)cc12	JMJD2A Tudor inh inconclusive, PLK1 PBD block 24µM, G9a inh inconclusive
O=S(=O)(NC(=S)c1ccccc1)c1ccccc1	PLK1 PBD block inconclusive (no result: BAZ2B inh, G9a inh)
Cc1ccccc1C(=O)NNC(=O)c1cccc([N+](=O)[O-])c1	PLK1 PBD block inconclusive
O=C(Cc1ccc(Cl)cc1Cl)Nc1cccc(S(=O)(=O)Nc2ccccc2F)c1	BAZ2B inh inconclusive, VDR inhibitor inconclusive, JMJD2A Tudor inh inconclusive, PLK1 PBD block 1.2µM, G9a inh 1.6µM, HP1b chromo inh inconclusive
NCCC[C@@H](CC(=O)N[C@@H]1CCNC[C@H]1C(=O)N[C@H](CC(=O)N[C@@H](CCC(=O)O)CC(=O)O)Cc1c[nH]c2ccccc12)NC(=O)C[C@H](Cc1c[nH]c2ccccc12)NC(=O)[C@@H]1CNCC[C@H]1N	none (no result: BAZ2B inh, JMJD2A Tudor inh, PLK1 PBD block, G9a inh, HP1b chromo inh)
COc1ccc(N2C(=O)C3CC(C)=C(C)CC3C2=O)c(OC)c1 (stereo not given)	none
CN(C)CCCN(C(=O)c1ccc(S(=O)(=O)N2CCCCC2)cc1)c1nc2cc3c(cc2s1)OCO3	BAZ2B inh inconclusive, JMJD2A Tudor inh inconclusive, G9a inh 50µM, HP1b chromo inh inconclusive
Cc1ccccc1N1CCN(c2ncnc3c2cnn3Cc2ccc(Cl)cc2)CC1	none
CCN(N)C(=S)Nc1ccc(F)cc1	G9a inh inconclusive
COc1ccc(N(C(C)C(=O)NCc2ccco2)S(C)(=O)=O)cc1 (stereo not given)	G9a inh 50µM
COC(CNC(=O)c1ccc2c(c1)nc(C)n2-c1cccc(C)c1)OC	JMJD2A Tudor inh inconclusive, PLK1 PBD block 29.9µM
Brc1cccc(-c2cnc3n2CCCCC3)c1	JMJD2A Tudor inh inconclusive, G9a inh 45µM
C/C(N)=C(/C#N)C(=O)COC(=O)c1ccc(C#N)cc1	BAZ2B inh inconclusive, G9a inh 22.4µM
COc1ccc(N2CCN(C(=O)CN(Cc3ccccc3)S(C)(=O)=O)CC2)cc1	G9a inh 50µM
Clc1ccc(-c2nc3cnccn3c2Nc2ccc3c(c2)OCO3)cc1	BAZ2B inh 45µM, JMJD2A Tudor inh 50µM, G9a inh 16µM, HP1b chromo inh inconclusive
CCN1C(=O)[C@H]2[C@H]3CN=C(SCc4ccc(C)cc4)N3[C@@](CC)(C(=O)OC)[C@H]2C1=O	none (no result: BAZ2B inh, G9a inh)
CC(=O)c1ccc(Nc2ccc3cc(S(=O)(=O)N4CCCC4)ccc3n2)cc1	G9a inh inconclusive (no result: PLK1 PBD block)
CCOc1cc(S(=O)(=O)NCCc2c(C)[nH]c3ccc(C)cc23)ccc1Br	BAZ2B inh inconclusive, JMJD2A Tudor inh inconclusive, G9a inh inconclusive (no result: PLK1 PBD block)
Cc1cc2nc(/C(C#N)=C\c3ccc(-c4ccccc4C(=O)O)o3)[nH]c2cc1C	BAZ2B inh inconclusive, G9a inh inconclusive
N#C/C(=C/c1ccc(N2CCOCC2)o1)C(=O)Nc1ccccc1	none
Cc1ccc(CNC(=O)CSc2nc(=O)[nH]c3c2CCCC3)cc1	none (no result: PLK1 PBD block)
COc1ccccc1Sc1ccccc1/C=N/NC(N)=O	G9a inh 50.1µM
N#CC/C(N)=N/Nc1nc2ccccc2nc1Cc1ccccc1	JMJD2A Tudor inh inconclusive, G9a inh 50µM
O=C(Nc1nccs1)c1cnccn1	BAZ2B inh inconclusive, JMJD2A Tudor inh inconclusive, G9a inh 6.3µM
COc1ccc(CNC(=O)CC(c2ccc(OC)cc2)N2Cc3ccccc3C2=O)cc1 (stereo not given)	none (no result: PLK1 PBD block)
CN1CCN(c2ccccc2NC(=O)c2ccc(N3CCCCC3)c([N+](=O)[O-])c2)CC1	BAZ2B inh 40µM, JMJD2A Tudor inh 50µM, G9a inh inconclusive, HP1b chromo inh inconclusive
COc1ccc(OC)c(C2C(C(=O)c3cc4ccccc4o3)=C(O)C(=O)N2c2cc(C)on2)c1 (stereo not given)	G9a inh inconclusive
CC(=O)c1c(C)[nH]c(C(=O)OCC(=O)N2CCN(S(=O)(=O)c3ccc(C)cc3)CC2)c1C	BAZ2B inh 50µM
CCCCCCCCN1C(=O)[C@H](CC(=O)NCc2ccccc2)C[C@@]2(C(=O)OC)CC(C)(C)CC=C12	none (no result: BAZ2B inh, VDR inhibitor, JMJD2A Tudor inh, G9a inh, HP1b chromo inh)
CCN(CC)S(=O)(=O)c1ccc(N2CCOCC2)c(NC(=O)CN2C(=O)NC(C)(c3ccccc3)C2=O)c1 (stereo not given)	G9a inh 15.8µM
N#Cc1c(SC(C(=O)O)c2ccccc2)nc2c(c1-c1cccs1)CCCC2 (stereo not given)	PLK1 PBD block 30µM
Cc1cccc(N2CCN(CCCNc3ncnc4onc(-c5ccc(F)cc5)c34)CC2C)c1 (stereo not given)	BAZ2B inh inconclusive, JMJD2A Tudor inh inconclusive, G9a inh inconclusive (no result: PLK1 PBD block)
Cc1cc(C)c(NC(=O)C2CCCN(C(=O)c3cnn(-c4ccccc4)c3-n3cccc3)C2)c(C)c1 (stereo not given)	none (no result: PLK1 PBD block)
c1ccc(NCCC2OCC3(CO2)COC(CCNc2ccccc2)OC3)cc1 (stereo not given)	JMJD2A Tudor inh inconclusive (no result: BAZ2B inh, G9a inh)
CCN(CC)c1ccc(NC(=O)c2ccccc2F)cc1S(=O)(=O)Nc1ccccc1OC	VDR inhibitor inconclusive, JMJD2A Tudor inh inconclusive, PLK1 PBD block 11µM, G9a inh 6.3µM, HP1b chromo inh inconclusive
CCc1ccc(C(=O)Cn2ccsc2=N)cc1	BAZ2B inh inconclusive, G9a inh 50.1µM
COc1cc(-c2nc(-c3ccccn3)no2)cc(OC)c1OC	none
CCN(CCNC(=O)CN(C)S(=O)(=O)c1cccc2nsnc12)c1ccccc1	BAZ2B inh inconclusive, JMJD2A Tudor inh inconclusive, G9a inh 39.8µM
NC(=O)NC(=O)COC(=O)c1sc2ccccc2c1Cl	VDR inhibitor inconclusive, PLK1 PBD block 13µM
Cc1cccc(NC(=O)CNC(=O)Cc2ccc3c(c2)OCCO3)c1C	none
CCOC(=O)C1CCN(S(=O)(=O)CCNC(=O)c2cccc(OC)c2)CC1	G9a inh 18µM
COc1ccc(N/N=C(/C(C)=O)N2CCCc3ccccc32)cc1	BAZ2B inh inconclusive, JMJD2A Tudor inh 35µM, HP1b chromo inh inconclusive (no result: G9a inh)
C/C(=N\OCC(=O)Nc1nc2ccccc2s1)c1ccccc1	none
NC(=O)CCn1c2ccccc2c2ccccc21	G9a inh inconclusive
CC(=O)Nc1ccc(NC(=O)C(C)OC(=O)CNS(=O)(=O)/C=C/c2ccc(C)cc2)cc1 (stereo not given)	none

Bioassay records deposited in PubChem by National Center for Advancing Translational Sciences (NCATS).
